In all, about 59,000 sequences were measured (the read-out: median about -0.00055, lowest 2% from about -2 on). This is one part of a sample in which the lowest values are shown more often than they occur.
experiment: Identification of proteins required for the processing of the EWS-FLI1 nascent transcript; conditions: TC32 Ewing sarcoma NR0B1-luc vs CMV-luc (EWS-FLI1 target promoter against control promoter), 48 h; screened at 20 nM (by protocol);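 note: robust z of luciferase light less the median z of siRNAs with the same seed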
Experimental: Ewing sarcoma (ES) cells depend on the EWS-FLI1 fusion transcription factor for cell survival. Using an assay of EWS-FLI1 activity and genome-wide siRNA screening we have identified proteins required for the processing of the EWS-FLI1 nascent transcript. Parallel genome-wide siRNA-mediated RNAi screens were conducted in Ewing sarcoma TC32 cell lines expressing a luciferase (luc) reporter protein driven by either the promoter of the EWS-FLI1 target gene NR0B1 (TC32-NR0B1-luc) or the CMV promoter (TC32-CMV-luc). Luciferase activity was assessed 48 hours post siRNA-transfection.
Twenty microl of serum-free media containing Lipofectamine RNAiMax (0.05 microl) was added to wells containing siRNA (0.8 pmol). Lipid and siRNA were allowed to complex for 45 min at ambient temperature before addition of 600 cells in RPMI-1640, 20% FBS to yield final transfection mixtures containing 20 nM siRNA in RPMI-1640, 10% FBS. Luciferase expression was measured using OneGlo (Promega, Madison, WI). The genome-wide screening campaign was conducted using Ambion's human genome library version 4.1 (Ambion, Austin TX). This library targets approximately 21000 human genes, three siRNAs per gene. Each siRNA is arrayed in an individual well of a 384-well plate. Parallel transfections were conducted in TC32-NR0B1-luc and TC32-CMV-luc cell lines and luciferase expression (OneGlo, Promega) was assayed 48 h later on a PerkinElmer Envision 2104 Multilabel plate reader (PerkinElmer, Waltham, MA). Qiagen's AllStars Negative control was incorporated on all screening plates for normalization (16 wells per plate). Qiagen, Germantown, MDsiGL4 was incorporated as a positive transfection control (16 wells per plate) on all plates. […] The raw luciferase data for the NR0B1- and CMV-luc screens were normalized and z-score-MAD transformed using standard methods (Chung et al., 2008). The miRNA-like seed sequence of every siRNA was determined and the median z-score for all siRNA sequences with the same seed sequence was calculated. This z-score was subtracted from the z-score associated with each siRNA with that seed sequence to generate a seed-adjusted z-score value (Z) that was used when the results for the three siRNAs corresponding to each gene were compared (Marine et al., 2012)

| Sequence | seed-corrected z-score |
| --- | --- |
| UCCUCUGCGAAGUUCUUGG against PANX2 | -2.24 |
| AGUGUGACAAGAACGUGCC against MYL6P5 | -0.946 |
| UUAACUGCACCAUCAGUGU against S100A8 | -3.04 |
| UUGAGUGCAACUUCAAGUC against OPTN | 2.17 |
| UUUUGGUCACUUCAAAUUC against MYDGF | -2.17 |
| UCCUGCUUCAGUAAAUCUC against MRPL24 | -2.37 |
| UUGUAGACCAUGUUGGAGC against POLE | -0.71 |
| UAACUAGUUUUCUUGUCCC against CARD6 | 0.329 |
| UUGGUUGGAACUACUUACG against STARD9 | -3.22 |
| UAAGCGGUUCAUGCUGUGG against CPA5 | -0.872 |
| UGACUUUAAGUUUUGGGCC against LINC00999 | 0.159 |
| UUGAAUAGGAAGAGUAUCC against OMA1 | 1.31 |
| UCUGAAUCCACUAACACUG against TMEM87B | -0.0559 |
| UAACUGAUCAGACCACAAC against TUBA1A | 0.266 |
| UGUCUAAUGACAAUGCUGU against UBR5 | -0.38 |
| AUUCUGUUCAAACAUCUGG against EXOC3 | -2.38 |
| UCUUGCUCUAGUGUCCUGG against DNAJC17 | -2.46 |
| AAGACUUCCAUCUAAGAUC against SLC39A11 | -1.62 |
| UUCGAUAGUCUGUUUCUGC against SLK | -2.56 |
| UUGUUGAUCACUUUGACGG against IKZF3 | 0.604 |
| UACGCUCCAACCAUCAUAG against KIAA0368 | -0.0559 |
| AUAGAUCUUUAUAUAAGCC against ATL1 | -0.744 |

| Sequence | seed-corrected z-score |
| --- | --- |
| UUUCUCAACUGCAUGAAAG against LINC00264 | -0.13 |
| UUCAUAGCCUCUUCAAUGG against SPAG7 | -1.44 |
| UGAGUUUCUCGCACGUCUC against WNT4 | -2.44 |
| UUUCAUAGAAUCUAUCCAG against C20orf196 | 0.184 |
| UGGAUUGUCAACACCAAUG against CCT2 | -0.17 |
| AUAGUGUCGAUAAAAACCU against CHRNA1 | 0.527 |
| AUUGAUAUAAGGAUCAACA against OR5K1 | 0.45 |
| UGAGUUCUGAUCGCAGUUC against MCC | -0.00975 |
| AAACUUUCUCCUUAAGGCC against PRR11 | -0.21 |
| UCCUGGAUUGGGAAGGUGC against C9orf172 | -0.383 |
| AAUGAGUAAAAAGUGAAUU against HTN1 | -0.556 |
| UUCCCGUAAACUUUCUCGC against KLF13 | 0.162 |
| UCUACAUCAAUCAAAUAUC against DUSP11 | 1.23 |
| UUUAGAGGGACUCUUGUUU against HMGA2 | -1.74 |
| UGUGGAAACAUUGAUCUGC against PRPF4 | -1.56 |
| UCUCUUUUAGGUGGUUUGG against RNPS1P1 | -2.12 |
| AAUGUCAUUGCUGCGGUCC against SH3KBP1 | -0.331 |
| UCAGGGUUAGAGGUAGUGG against SMCR8 | 0.401 |
| UUCACUGAUCUGAAAGUUG against NAA10 | 0.839 |
| UACAGGCUAAAUACACUCC against ANAPC13 | -2.73 |
| UGCUGAAUGAGGUACGUGC against ZNF550 | -0.438 |
| AGCAUCUUGACAUUCAUCU against MYL4 | -0.225 |

| Sequence | seed-corrected z-score |
| --- | --- |
| UGGUCUAUAGUAUUCAUGC against YTHDF2 | -0.0088 |
| UGGGCUUGUAGAAGUGUCU against DGAT1 | -0.22 |
| UCAGUUGUUACGCAAGGUG against PI16 | -0.652 |
| AUUCUUCUAGGCAUUGCCC against PDE6D | 0.469 |
| UUUUAUUUUCACAGUAGCA against LOC441239 | 0.865 |
| ACAGCUAUUAAGAAGAAGU against PTGER3 | -0.312 |
| UUACUUCAAAACGGUAUCC against ASB17 | -9.19 |
| UGAUUAUUAGGUACUACCC against RCN2 | -2.4 |
| UGCUGUAUCCUCUAUAUCC against RFX5 | -0.0572 |
| UAACCUAUCAUAUUGGUAG against DDX17 | 0.216 |
| UUGGUGGUCAUUAAGGUUG against PQLC3 | -0.378 |
| UUGUCUUUUACUUCCAUCC against CLEC7A | -1.06 |
| ACAUAUAGUAUCAUUAUGG against SLC35D2 | 0.0309 |
| AAGGCAUUAAGACUCUUGG against HDAC3 | -0.388 |
| UUUGUAAGCUCUGUCAUCC against FAM13B | -0.0737 |
| UAUGCUUUUAGACGAUUGG against ASB14 | -0.444 |
| ACUAAUACUAAAUUCAACC against CSDE1 | 1.52 |
| AGACAGAUGCGUUUGAUUC against PYDC2 | 0.835 |
| UUCUCUCAAGCUUCAAUGG against ZNF286A | 0.716 |
| UUCUUGAUGAUCUUUAGCU against LONP1 | 0.0484 |
| AAUGCGAUUAUUGUCUGUC against CCT3 | 0.0264 |
| UUAAUGUAUGGGUUGACUC against PLS1 | -0.413 |
